A selection: hits, their analogues and other compounds. The true share with any hit is near 3.9%.
Tb PFK inh – blocks T. brucei phosphofructokinase; AID 485367; O15648; Potency, µM (titrated, usually from 57.5 µM), inactives show at the highest dose activity, negative = inhibition, hits mostly inhibitors; 330,000 compounds, 0.17% hits; T. brucei PFK, ADP-Glo luminescence;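 note: 0% = uninhibited 1x PFK enzyme wells and -100% = no-enzyme wells; nearly all actives have a fitted effect of over 60% in size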
Target sequence (O15648 whole entry, looked up): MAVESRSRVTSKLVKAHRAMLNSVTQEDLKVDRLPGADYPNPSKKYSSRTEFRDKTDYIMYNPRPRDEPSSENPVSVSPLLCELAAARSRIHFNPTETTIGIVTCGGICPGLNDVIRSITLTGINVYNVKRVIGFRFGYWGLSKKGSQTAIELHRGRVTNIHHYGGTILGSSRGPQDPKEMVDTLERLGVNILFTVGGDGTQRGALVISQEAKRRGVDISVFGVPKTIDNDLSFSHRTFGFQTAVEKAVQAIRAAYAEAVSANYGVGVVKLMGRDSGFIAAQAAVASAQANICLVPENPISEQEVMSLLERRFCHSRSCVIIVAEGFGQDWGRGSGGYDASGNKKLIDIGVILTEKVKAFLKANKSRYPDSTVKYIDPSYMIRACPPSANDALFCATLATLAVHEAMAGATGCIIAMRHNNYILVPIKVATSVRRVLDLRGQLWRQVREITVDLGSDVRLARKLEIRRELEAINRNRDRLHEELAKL
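1.25 nM PFK with 0.5 mM F6P and 0.1 mM ATP in 0.1 M TEA pH 8.0, 5 mM MgCl2, incubated 45 min at room temperature; ADP measured by ADP-Glo luminescence; compounds titrated up to 57 uM.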
BRCA1 expr act – increases BRCA1 expression. MCF7-BRCA1-FFLuc reporter, luminescence, 48 h; response scale: scaled: vehicle 0%, 10 µM genistein 100%. Potency, µM (highest dose often 46.1 µM), for the others: at the top dose activation, hits mostly activators. 380,000 compounds, 1.1% hits; note: nearly all actives have a fitted effect of over 80% in size
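Luminescence from a BRCA1-driven firefly luciferase in MCF7 cells was the read-out, taken 15 min after substrate addition following 48 h compound exposure at 37 °C. Data were normalized to a 10 microM genistein control and DMSO vehicle.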
PLK1 PBD block – PLK1 (human) polo-box domain binding inhibition. Potency, µM, inactives show max response, negative = inhibition, actives largely listed as inhibitors. P53350. 360,000 compounds, 2.8% hits. Plk1 PBD binding of FITC phosphopeptide, fluorescence polarization; note: series mostly up to about 57 µM; % is set by controls: 0 for no effect and ±100 for the full control effect; nearly all actives have a fitted effect of over 65% in size
VDR inh – inhibitors of human vitamin D receptor | VDR-SRC2-3 peptide fluorescence polarization, 2 h | Potency, µM, for the others: max response, negative = inhibition, usual class: inhibitors | 400,000 compounds, 0.93% hits | AID 504847; note: % is set by controls: 0 for no effect and ±100 for the full control effect
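Signal is fluorescence polarization, reporting how far test compounds block the interaction of VDR with the SRC2-3 coregulator peptide after a 2 h room-temperature incubation.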
Numbers without * were called inactive. Calls come from the whole dose curve; as a rule, active = well fitted curve in the direction sought with a large enough effect; inconclusive = small, poorly fitted or top-dose-only effect, or another doubt; inactive = no such curve, though single readings can be large; an effect the other way counts as inactive or inconclusive. Potency is the fitted concentration of half-maximal effect.

Screening Cc1ccc(-n2nc(C)c3c2NC(=O)CSC3c2ccc(O)cc2)cc1Cl (centres undefined) returned VDR inh 17.6%.
Screening CCC(C)N1C(=O)NC(=O)C2(Cc3c(ccc4ccccc34)N(C)C2)C1=O (centres undefined) returned Tb PFK inh 1.1%, BRCA1 expr act -67.5%, PLK1 PBD block 13.4µM* and VDR inh -5.3%.
O=C1NS(=O)c2cc([N+](=O)[O-])cc([N+](=O)[O-])c21 (centres undefined) was read as Tb PFK inh 1.7%, BRCA1 expr act -14.8%, PLK1 PBD block 23.8µM* and VDR inh inconclusive.
CCOC(=O)c1c(NC(=O)c2c(N)n(CCCOC)c3nc4ccccc4nc23)sc2c1CCCC2 was read as Tb PFK inh -0.4%, BRCA1 expr act -1.1%, PLK1 PBD block -7.4% and VDR inh -0.7%.
Screening COc1ccc(C(=O)N2CCCC2=O)cc1 returned Tb PFK inh -4.7%, BRCA1 expr act 24.3%, PLK1 PBD block -5.7% and VDR inh 4.9%.
Screening CC(C)=CCCC1(C)C=Cc2c(O)c3c(c(CC=C(C)C)c2O1)OC12C(=CC4CC1C(C)(C)OC2(C/C=C(/C)C(=O)O)C4=O)C3=O (centres undefined) returned VDR inh 2.24µM*.
`CC(c1nccs1)N(C)C(=O)c1cn(Cc2cccc3ccccc23)nn1` (centres undefined) gave Tb PFK inh 6.7%, BRCA1 expr act inconclusive, PLK1 PBD block -8.3% and VDR inh 10.2%.
`CCOc1cc(/C=C2/C(=O)NC(=O)N(c3ccc(CC)cc3)C2=O)ccc1OC(=O)c1cccs1` gave Tb PFK inh 0.4%, BRCA1 expr act -12.1%, PLK1 PBD block 5.97µM* and VDR inh inconclusive.
CC1C(=O)OC2CCN3CC=C(COC(=O)[C@](C)(O)[C@]1(C)O)C23 (some centres undefined) was read as VDR inh 9.9%.
Cc1ccc(N2C(=O)NC(=O)/C(=C/c3cnc(-c4ccccc4)nc3)C2=O)cc1C was read as Tb PFK inh 0.2%, BRCA1 expr act 17.7%, PLK1 PBD block 4.23µM* and VDR inh 31.6µM*.
For Cc1cccc(N2C(=O)NC(=O)/C(=C\c3cnc(-c4ccccc4)nc3)C2=O)c1 the results were Tb PFK inh 0.0%, BRCA1 expr act 15.6%, PLK1 PBD block 5.97µM* and VDR inh 50.1µM*.
For COc1cc(C(=O)Nc2ccc(Br)cc2C(=O)c2ccccc2Cl)cc(OC)c1OC the results were Tb PFK inh -2.1%, BRCA1 expr act -15.6%, PLK1 PBD block -11.9% and VDR inh -11.6%.
Screening COc1c(C=C2C(=O)NC(=O)NC2=O)c(CCN(C)C(=O)c2ccccc2)cc2c1OCO2 returned Tb PFK inh 19.3%, BRCA1 expr act -34.7%, PLK1 PBD block 26.7µM* and VDR inh inconclusive.
`Cn1cc(/C=C(\C(=O)O)C(C(=O)O)=C2CCCCC2)c2ccccc21` gave Tb PFK inh 2.8%, BRCA1 expr act -12.3%, PLK1 PBD block 15µM* and VDR inh inconclusive.
For NS(=O)(=O)c1ccc(CNC(=O)COc2ccc3c4c(c(=O)oc3c2)CCCC4)cc1 the results were Tb PFK inh 0.1%, BRCA1 expr act 23.3%, PLK1 PBD block 23.8µM* and VDR inh -23.3%.
CN1C(=O)C(=Cc2ccccc2OCc2ccccc2Cl)C(=O)N(C)C1=O was read as Tb PFK inh 10.3%, BRCA1 expr act -18.7%, PLK1 PBD block 2.99µM* and VDR inh inconclusive.
COc1ccccc1N1C(=O)NC(=O)/C(=C/c2ccc3c4c(cccc24)CC3)C1=O was read as Tb PFK inh -3.8%, BRCA1 expr act 2.1%, PLK1 PBD block 7.52µM* and VDR inh 50.1µM*.
CC(C)=CCCC1(C)C=Cc2c(O)c3c(c(CC=C(C)C)c2O1)OC12C(=CC4CC1C(C)(C)OC2(C/C=C(/C)C(=O)O)C4O)C3=O (centres undefined) was read as VDR inh 2.82µM*.
For CC(C)c1ccc(N2C(=O)NC(=O)/C(=C\C=C\c3ccco3)C2=O)cc1 the results were Tb PFK inh -17.3%, BRCA1 expr act -83.3%, PLK1 PBD block inconclusive and VDR inh 37.0%.
For [O]=[Cr](=[O])([OH])[O][Cr](=[O])(=[O])[OH] the results were VDR inh -7.8%.
Screening O=C1NC(=O)N(Cc2ccco2)C(=O)/C1=C/c1ccc(-c2cccc([N+](=O)[O-])c2)o1 returned Tb PFK inh -27.1%, BRCA1 expr act -19.4%, PLK1 PBD block 0.423µM* and VDR inh 14.1µM*.
Screening O=c1[nH]c(=S)[nH]c(O)c1N=Nc1ccc(SC(F)F)cc1 returned Tb PFK inh 0.3%, BRCA1 expr act -50.3%, PLK1 PBD block 10.6µM* and VDR inh -6.2%.
For COc1ccc(/C=C/C(=O)N2CC3C[C@@H](C2)Cn2c3cccc2=O)cc1OC the results were VDR inh 0.0%.
`NC(=O)CC[C@@H]1NC(=O)[C@H](Cc2ccccc2)NC(=O)[C@H](Cc2ccc(O)cc2)NC(=O)[C@@H](N)CSSC[C@@H](C(=O)N2CCC[C@H]2C(=O)N[C@@H](CCCN=C(N)N)C(=O)NCC(N)=O)NC(=O)[C@H](CC(N)=O)NC1=O` gave Tb PFK inh -0.1% and VDR inh inconclusive.
CCN(CC)C(=O)Oc1ccc2cc(Br)ccc2c1 was read as Tb PFK inh -0.2%, BRCA1 expr act inconclusive, PLK1 PBD block -2.2% and VDR inh -15.1%.
Nc1c(C(=O)NCCCc2ccccc2)c2nc3ccccc3nc2n1Cc1cccs1 was read as Tb PFK inh -4.5%, BRCA1 expr act -50.0%, PLK1 PBD block -10.5% and VDR inh 79.4µM*.
CCCCC/C=C\C[C@@H](/C=C/C=C\C/C=C\CCCC(=O)O)OO was read as VDR inh -13.9%.
CC(C)c1ccc(N=Nc2c(O)[nH]c(=O)[nH]c2=O)cc1 was read as Tb PFK inh 0.6%, BRCA1 expr act inconclusive, PLK1 PBD block -0.8% and VDR inh -0.2%.
CS(=N)(=O)CC[C@@H](N)C(=O)O (some centres undefined) was read as VDR inh 4.1%.
For O=C(Oc1ccc([N+](=O)[O-])cc1)N1CCN(/[N+]([O-])=N/Oc2ccc([N+](=O)[O-])cc2[N+](=O)[O-])CC1 the results were BRCA1 expr act 16.3%.
For COc1ccccc1N1C(=O)NC(=O)/C(=C\c2cnn(-c3ccccc3)c2)C1=O the results were Tb PFK inh 4.3%, BRCA1 expr act 2.2%, PLK1 PBD block 3.36µM* and VDR inh inconclusive.
Screening O=c1c(O)c(-c2ccc(O)c(O)c2)oc2c(O)c(O)cc(O)c12 returned VDR inh 25.1µM*.
`CCC1(CC)CCNC1=O` gave VDR inh 11.6%.
For Cc1ccc(-n2c(=O)[nH]c3ccc(Br)cc3c2=O)cc1 the results were VDR inh 0.2%.
For C=CCN=C=S the results were VDR inh 4.4%.
CN1C2CC(=O)CC1C(O)C2 (centres undefined) was read as VDR inh -0.1%.

Bioassay records (PubChem BioAssay)
